Experimental data from the supplement of paper PMC3484114.
“And” between values parts separate entries of the source, which are not always exact repeats. Equal entries are not always repeated. ± gives the standard deviation.

The molecules below were run on OVCAR-3-derived ovarian cancer stem-like cells (spheroids) (assay: cell growth relative to untreated control; higher = more growth (less inhibition)). Details: 2.29 µM; 96 h.
In short: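 Viability of stem-like cells from OVCAR-3 spheroids was assessed with TOX8 resazurin fluorescence at ex 560/em 590 nm. The cells had been trypsin-dissociated, seeded at 50,000 cells/mL in stem cell medium in ultra-low attachment 96-well plates and preincubated 24 h, then treated with compounds at 2.29 uM for 96 h at 37°C, 5% CO2, in 4 replicate wells, with fluorescence read after 4 h. Results were converted to percent growth against untreated wells after blank subtraction and Grubbs outlier removal.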
Work on Cc1ccc2c(ccc(C=Cc3ccc(O)c4ncccc34)[n+]2C)c1 yielded a cell growth of 23.7 ± 4.7%. Molecule O=C1Nc2c(Cl)cc(Cl)cc2C1=NN=Cc1ccco1 has a cell growth of 84.3 ± 20%. Work on CN(CCc1ccccn1)c1ccc2c(c1)C(=O)c1ccccc1-2 yielded a cell growth of 103 ± 32%. CCN(CC)c1ccc2cc3ccc(=[N+](CC)CC)cc-3oc2c1 showed a cell growth of 45.5 ± 10%. COc1cc(/C=C/C(=O)CC(=O)/C=C/c2ccc(O)c(OC)c2)ccc1O was tested, and the cell growth was 89 ± 24%. CCOC(=O)c1ccc(-c2cc(C)no2)[nH]1 showed a cell growth of 54.8 ± 10%. CC(/C=C/C(O)=C1/C(=O)CNC1=O)=C\[C@@H](C)[C@H]1O[C@]2(C)O[C@@H](C(=O)[C@@H]3O[C@@]32C)[C@@H]1C was tested, and the cell growth was 60.3 ± 14%. With O=C(Nc1ccc(Sc2ccc(N=Nc3c(O)c(S(=O)(=O)O)cc4cc(S(=O)(=O)O)ccc34)cc2)cc1)c1ccc(N=Nc2c(O)ccc3c(S(=O)(=O)O)cc(S(=O)(=O)O)cc23)cc1 the cell growth was 95.9 ± 9.6%. COC(=O)NC1C(C)OC(OC2C/C=C(/C)C3C=CC4C(OC5CC(OC6CC(O)C(OC7CC(O)C(OC)C(C)O7)C(C)O6)C(O)C(C)O5)C(C)CC(C)C4C3(C)/C(O)=C3\C(=O)OC4(CC(C)C(CO)=CC4/C=C\2C)C3=O)CC1(C)[N+](=O)[O-] (centres undefined) showed a cell growth of 105 ± 34%. CC(C)(C)CC(C)(C)NCC(O)COc1ccc(C(C)(C)c2ccc(OCC(O)CNC(C)(C)CC(C)(C)C)cc2)cc1 (centres undefined) was tested, and the cell growth was 7.1 ± 2.1%. For CCCCCCCCCCCCCCCCOP(=O)([O-])OCC[N+](C)(C)C, the cell growth was 85.9 ± 16%. CC1(C)C(O)OC(O)C1(C)C (centres undefined) showed a cell growth of 9.3 ± 2%. CC(C)(C)[Si](C)(C)OCC1CCC(n2cnc3c(N)ncnc32)O1 (centres undefined) was tested, and the cell growth was 111 ± 23%. In the case of CN1CCN(CCNc2ccc(CO)c3sc4ccccc4c(=O)c23)CC1, the cell growth is reported as 49.7 ± 14%. With C=C1C(=O)OCC2C(C(=O)O)=CC3C(C)C(C)=CC123 (centres undefined) the cell growth was 76.4 ± 10%. In the case of Cc1c2ccc3ccccc3c2c[n+]2ccccc12, the cell growth is reported as 88.9 ± 14%. O=C1C=Cc2ncccc2C1=O gave a cell growth of 97.9 ± 16%. With O=c1cccccc1O the cell growth was 92.1 ± 38%. Molecule O=[N+]([O-])c1ccc2oc(=Nc3ccccc3)c(Nc3ccccc3)nc2c1 has a cell growth of 101 ± 11%. O=C1/C(=C\c2ccccc2)CN(C(=O)/C=C/c2ccccc2)C/C1=C\c1ccccc1 showed a cell growth of 74.7 ± 18%. For CN1CCN(CCCN2c3ccccc3Sc3ccc(C(F)(F)F)cc32)CC1, the cell growth was 79.1 ± 24%. CCc1cccc(C(C)C)c1NC(=O)/C(=N\NC(N)=O)C(C(=O)OC)c1cnc2ccccc2n1 (centres undefined) showed a cell growth of 71.4 ± 14%. In the case of O=C1C(=O)c2ccccc2C(O)=C1CC=C(Cl)Cl, the cell growth is reported as 92.3 ± 30%. CC1(C)CC(Nc2ccc(Nc3ccccc3)cc2)CC(C)(C)N1 showed a cell growth of 72.4 ± 10%. For Cc1cc(NC(=O)NC(=O)c2ccccc2NC(=O)CN)ccc1Oc1ncc(Br)cn1, the cell growth was 49.8 ± 9%. Work on CS(=O)(=O)c1nc(N)nc2nc[nH]c12 yielded a cell growth of 99.3 ± 19%. C1CN(c2nnc(N3CCC3)nn2)C1 gave a cell growth of 104 ± 18%. In the case of CSC1SC[C@H]2C(=O)N(C)[C@@H](C(C)C)C(=O)OC[C@@H](NC(=O)c3cnc4ccccc4n3)C(=O)N[C@@H](C)C(=O)N(C)[C@@H]1C(=O)N(C)[C@@H](C(C)C)C(=O)OC[C@@H](NC(=O)c1cnc3ccccc3n1)C(=O)N[C@@H](C)C(=O)N2C (some centres undefined), the cell growth is reported as 19.7 ± 3.8%. For NCCSSCc1ccccc1CSSCCN, the cell growth was 109 ± 25%. In the case of CC(C)(C)OC(=O)NC(Cc1ccccc1)C(=O)OCN1C(=O)C2C3C=CC(C2C1=O)C1C2C(=O)N(COC(=O)C(Cc4ccccc4)NC(=O)OC(C)(C)C)C(=O)C2C31 (centres undefined), the cell growth is reported as 109 ± 26%. CSc1ccc(NC(=O)CCl)cc1 was tested, and the cell growth was 80.8 ± 14%. For COc1ccc2nc(C)cc(NCCCCCCCCCNc3cc(C)nc4ccc(OC)cc34)c2c1, the cell growth was 75.9 ± 37%. Nc1nc2n[nH]nc2c(=O)[nH]1 was tested, and the cell growth was 91.6 ± 14%. With COc1ccc(C2C(C)C(=O)C(C)C(c3ccc(OC)cc3)N2N=O)cc1 (centres undefined) the cell growth was 110 ± 23%. Cc1c(C(=O)C/C(=N/NC(=O)CC#N)C(N)=O)[n+](=O)c2ccccc2n1[O-] showed a cell growth of 51.9 ± 10%. For [Mo], the cell growth was 97% and 106%. With O=C1C=C(Nc2ccccc2C(=O)CC(=O)C(=O)Nc2ccc(Cl)c(Cl)c2)c2ccccc2C1=O the cell growth was 79.6 ± 13%. Cc1nn(-c2ccccc2)c2c1CC(=O)Nc1ccccc1-2 showed a cell growth of 114 ± 32%. Work on COCCOC1=C(Cl)C(=O)c2c(O)ccc(O)c2C1=O yielded a cell growth of 114 ± 18%.
